Source: PubChem BioAssay AID1159580 (chemical genetic matrix, 2015)
In all, about 5,500 compounds went through this assay and about 2,000 (36%) were called active. Inconclusive results (about 18%) are left out. Cut-off read from the data, not from the text of the source: active = normalized growth mostly below about 0.91 (no sharp cut-off); inconclusive = no clear call, values can overlap the other calls; inactive = mostly above about 0.92. The list shows a part of the results.

Test: chemical genetic growth profiling, strain panel (AID 1159580);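 note: tested at 20 µM; growth read once vehicle control cultures reached saturation at 30 °C; 1 = growth at the plate median or of vehicle wells; lower values mean less growth of the strain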
Conditions: S. cerevisiae deletion strains, growth OD

Measured: normalized growth

COc1[nH]c2ccc(F)cc2c1C(=O)OCC1CCN(CCNS(C)(=O)=O)CC1
inactive: locus YAL040C, strain CLN3, hits give low values 0.958 | locus YCL061C, strain MRC1 (second series), hits give low values 0.994 | locus YDR150W, strain NUM1, hits give low values 0.986 | locus YDR363W, strain ESC2, hits give low values 0.995 | locus YER002W, strain NOP16, hits give low values 1.01 | locus YGR078C, strain PAC10, hits give low values 1.02 | locus YJR075W, strain HOC1, hits give low values 1.01 | locus YNL153C, strain GIM3, hits give low values 1.01 | locus YNL175C, strain NOP13, hits give low values 1 | locus YNL197C, strain WHI3, hits give low values 1.02 | locus YNL224C, strain SQS1, hits give low values 1.01 | locus YOR083W, strain WHI5 (second series), hits give low values 0.993 | locus YPL241C, strain CIN2, hits give low values 1.01
